Values without a mark were called inactive. Activity calls are given as the source filed them.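 Rule for the calls, unless noted: active = compounds lowering colon cancer cell viability after pretreatment blocking the GSK3B kinase; inactive = the rest.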
assay: stimulators of insulin release from INS-1E, primary screen, cell-based, 5 mM glucose, NPC library (AID 1117329;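 active = compound raises insulin release from rat beta cells at 5 mM glucose, no numeric limit stated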; note: reference of the scale not given here); conditions: rat INS-1E insulin secretion, at 10 µM, hits give high values

| SMILES | insulin secretion stimulation [%] |
| --- | --- |
| COC(=O)Nc1nc2ccc(C(=O)C3CC3)cc2[nH]1 | 1.9 |
| Oc1ccc(C(O)CNCCCCCCNCC(O)c2ccc(O)c(O)c2)cc1O (stereo not drawn) | 1.65 |
| CC(=O)OC[C@H]1O[C@@H](OC(C)=O)[C@H](OC(C)=O)[C@@H]1OC(C)=O | -1.25 |
| Cc1ccccc1N=Nc1ccc(N=Nc2c(O)ccc3ccccc23)c(C)c1 | 1.7 |
| Nc1ccc(C(=O)OCC(O)CO)cc1 (stereo not drawn) | 0.6 |
| NNc1nnc(NN)c2ccccc12 | -1.8 |
| Cc1ncc(CO)c(C=O)c1O | 2.8 |
| CCOC(=O)c1cc(=O)c2c(OCC(COc3cccc4oc(C(=O)OCC)cc(=O)c34)OC(=O)[C@@H](N)CCCCN)cccc2o1 | -1.2 |
| CN(C)[C@@H]1C(=O)C(C(=O)NCN2CCCC2)=C(O)[C@@]2(O)C(=O)C3=C(O)c4c(O)cccc4[C@@](C)(O)C3C[C@@H]12 (stereo partly drawn) | 2.3 |
| Nc1nc(=O)n([C@@H]2O[C@H](CO)[C@@H](O)[C@@H]2F)cc1I | 0.8 |
| OCC(O)CS (stereo not drawn) | 0.7 |
| Nc1ccc(/C=C/c2ccc(N)cc2S(=O)(=O)O)c(S(=O)(=O)O)c1 | 0.1 |
| CC(=O)Nc1ccn(C2COC(COC(=O)c3ccccc3)O2)c(=O)n1 (stereo not drawn) | 1 |
| COC1=C(OC)C(=O)C(CC=C(C)CCC=C(C)CCC=C(C)CCC=C(C)CCC=C(C)CCC=C(C)CCC=C(C)CCC=C(C)CCC=C(C)CCC=C(C)C)=C(C)C1=O | 3.9 |
| NC[C@H]1O[C@H](O[C@H]2[C@@H](O)[C@@H](O[C@H]3O[C@H](CO)[C@@H](O)[C@H](N)[C@@H]3O)[C@H](N)C[C@@H]2N)[C@H](N)C[C@H]1O | -1.2 |
| Cc1ccc(O)c(-n2nc3ccccc3n2)c1 | -1.4 |
| Nc1c(NC/C=C\COc2cc(CN3CCCCC3)ccn2)c(=O)c1=O | 0.1 |
| CCCCNC(=O)NS(=O)(=O)c1ccc(N)cc1 | 0.4 |
| CC(=O)c1cc2ccccc2s1 | -1.3 |
| NS(=O)(=O)c1ccc(Cl)c(S(N)(=O)=O)c1 | -1.3 |

| SMILES | insulin secretion stimulation [%] |
| --- | --- |
| CC(C)Cc1ccc(CC(=O)O)cc1 | 0.2 |
| NCC(=O)O | -2.4 |
| CC12CCC(C[N+](C)(CCC[N+](C)(C)C)C1)C2(C)C (stereo not drawn) | -2.5 |
| CN(C)C(=O)CNC(=O)Cc1ccccc1 | 2.5 |
| Cc1cccc(N(C)C(=S)Oc2ccc3c(c2)CCC3)c1 | 3.9 |
| COc1cc2c(cc1OC)C(C(C(=O)N(CCc1ccc(OC)c(OC)c1OC)CCc1ccc(OC)c(OC)c1OC)c1ccccc1)=NCC2 (stereo not drawn) | -0.9 |
| O=C1CCC(C(=O)O)N1 (stereo not drawn) | 2.6 |
| O=Cc1ccc(O)c(O)c1O | -1.7 |
| O=S(c1cc(Cl)cc(Cl)c1O)c1cc(Cl)cc(Cl)c1O | 4.7 |
| CC(C)(C)c1cc(C=O)cc(C(C)(C)C)c1O | 1.1 |
| CN(CC1(C)CCCO1)S(=O)(=O)c1ccc(Cl)c(S(N)(=O)=O)c1 (stereo not drawn) | 2 |
| CCCCC(C)(O)CC=C[C@H]1[C@H](O)CC(=O)[C@H]1CCCCCCC(=O)OC (stereo partly drawn) | 0.9 |
| C=CCOc1cc(Cl)ccc1C(=O)NCCN(CC)CC | 16.7 |
| CC(=O)SCC(CC(=O)c1ccc(C)cc1)C(=O)O (stereo not drawn) | 2.9 |
| CCCCNc1ccc(C(=O)OCCN(CC)CC)cc1 | 7.25 |
| C/C=C(/C(=C/C)c1ccc(OC(C)=O)cc1)c1ccc(OC(C)=O)cc1 | 1.65 |
| O=C(Nc1ccc(Oc2ccc(Cl)cc2)c(Cl)c1)c1cc(I)cc(I)c1O | 0.2 |
| CC(=O)Nc1ccc(OC(=O)c2ccccc2OC(C)=O)cc1 | 4.1 |
| O=C(/C=C/c1ccccc1)OCc1ccccc1 | -0.1 |

assay: growth inhibition of GSK3B-pretreated HCT116 cells – cell-based, CellTiter-Glo, 0.2 to 20 µM (AID 1117336); conditions: HCT116 viability after GSK3B inhibitor, at 20 µM, hits give high values

| SMILES | viability decrease |
| --- | --- |
| COC(=O)Nc1nc2ccc(C(=O)C3CC3)cc2[nH]1 | 93.1% (active) |
| Oc1ccc(C(O)CNCCCCCCNCC(O)c2ccc(O)c(O)c2)cc1O (stereo not drawn) | 76.1% (active) |
| CC(=O)OC[C@H]1O[C@@H](OC(C)=O)[C@H](OC(C)=O)[C@@H]1OC(C)=O | -0.8% |
| Cc1ccccc1N=Nc1ccc(N=Nc2c(O)ccc3ccccc23)c(C)c1 | 2.6% |
| Nc1ccc(C(=O)OCC(O)CO)cc1 (stereo not drawn) | 0.9% |
| NNc1nnc(NN)c2ccccc12 | -0.85% |
| Cc1ncc(CO)c(C=O)c1O | -8.9% |
| CCOC(=O)c1cc(=O)c2c(OCC(COc3cccc4oc(C(=O)OCC)cc(=O)c34)OC(=O)[C@@H](N)CCCCN)cccc2o1 | -30% |
| CN(C)[C@@H]1C(=O)C(C(=O)NCN2CCCC2)=C(O)[C@@]2(O)C(=O)C3=C(O)c4c(O)cccc4[C@@](C)(O)C3C[C@@H]12 (stereo partly drawn) | -20.7% |
| Nc1nc(=O)n([C@@H]2O[C@H](CO)[C@@H](O)[C@@H]2F)cc1I | 2.9% |
| OCC(O)CS (stereo not drawn) | -84.2% |
| Nc1ccc(/C=C/c2ccc(N)cc2S(=O)(=O)O)c(S(=O)(=O)O)c1 | -4.75% |
| CC(=O)Nc1ccn(C2COC(COC(=O)c3ccccc3)O2)c(=O)n1 (stereo not drawn) | 54% (active) |
| COC1=C(OC)C(=O)C(CC=C(C)CCC=C(C)CCC=C(C)CCC=C(C)CCC=C(C)CCC=C(C)CCC=C(C)CCC=C(C)CCC=C(C)CCC=C(C)C)=C(C)C1=O | 13.5% |
| NC[C@H]1O[C@H](O[C@H]2[C@@H](O)[C@@H](O[C@H]3O[C@H](CO)[C@@H](O)[C@H](N)[C@@H]3O)[C@H](N)C[C@@H]2N)[C@H](N)C[C@H]1O | -19.7% |
| Cc1ccc(O)c(-n2nc3ccccc3n2)c1 | 8.75% |
| Nc1c(NC/C=C\COc2cc(CN3CCCCC3)ccn2)c(=O)c1=O | 2.9% |
| CCCCNC(=O)NS(=O)(=O)c1ccc(N)cc1 | 2.75% |
| CC(=O)c1cc2ccccc2s1 | 32.7% |
| NS(=O)(=O)c1ccc(Cl)c(S(N)(=O)=O)c1 | -4.9% |

| SMILES | viability decrease |
| --- | --- |
| CC(C)Cc1ccc(CC(=O)O)cc1 | -11.5% |
| NCC(=O)O | 1.6% |
| CC12CCC(C[N+](C)(CCC[N+](C)(C)C)C1)C2(C)C (stereo not drawn) | -7.9% |
| CN(C)C(=O)CNC(=O)Cc1ccccc1 | 4.9% |
| Cc1cccc(N(C)C(=S)Oc2ccc3c(c2)CCC3)c1 | 33.9% |
| COc1cc2c(cc1OC)C(C(C(=O)N(CCc1ccc(OC)c(OC)c1OC)CCc1ccc(OC)c(OC)c1OC)c1ccccc1)=NCC2 (stereo not drawn) | 74.1% (active) |
| O=C1CCC(C(=O)O)N1 (stereo not drawn) | -7.5% |
| O=Cc1ccc(O)c(O)c1O | 87.5% (active) |
| O=S(c1cc(Cl)cc(Cl)c1O)c1cc(Cl)cc(Cl)c1O | 110% (active) |
| CC(C)(C)c1cc(C=O)cc(C(C)(C)C)c1O | 19.1% |
| CN(CC1(C)CCCO1)S(=O)(=O)c1ccc(Cl)c(S(N)(=O)=O)c1 (stereo not drawn) | -0.1% |
| CCCCC(C)(O)CC=C[C@H]1[C@H](O)CC(=O)[C@H]1CCCCCCC(=O)OC (stereo partly drawn) | -0.5% |
| C=CCOc1cc(Cl)ccc1C(=O)NCCN(CC)CC | 11% |
| CC(=O)SCC(CC(=O)c1ccc(C)cc1)C(=O)O (stereo not drawn) | -5.5% |
| CCCCNc1ccc(C(=O)OCCN(CC)CC)cc1 | 50.2% (active) |
| C/C=C(/C(=C/C)c1ccc(OC(C)=O)cc1)c1ccc(OC(C)=O)cc1 | 108% (active) |
| O=C(Nc1ccc(Oc2ccc(Cl)cc2)c(Cl)c1)c1cc(I)cc(I)c1O | 122% (active) |
| CC(=O)Nc1ccc(OC(=O)c2ccccc2OC(C)=O)cc1 | 0.8% |
| O=C(/C=C/c1ccccc1)OCc1ccccc1 | -14.9% |
